# PubChem BioAssay AID1159580 (chemical genetic matrix, 2015)
# The campaign covered roughly 5,500 compounds. About 2,000 (36%) were called active. Inconclusive results (about 18%) are left out. Some of the results follow. Values without a mark were called inactive. Rule as the data show it: active = normalized growth mostly below about 0.91 (no sharp cut-off); inconclusive = no clear call, values can overlap the other calls; inactive = mostly above about 0.92.
# Test: chemical genetic growth profiling, strain panel (AID 1159580);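 also: tested at 20 µM; growth read once vehicle control cultures reached saturation at 30 °C; 1 = growth at the plate median or of vehicle wells; lower values mean less growth of the strain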
# Details: S. cerevisiae deletion strains, growth OD
# [1] = locus YBL105C, strain PKC1, stronger effect = lower value
# [2] = locus YBR135W, strain CKS1, stronger effect = lower value
# [3] = locus YBR160W, strain CDC28, stronger effect = lower value
# [4] = locus YDL017W, strain CDC7, stronger effect = lower value
# [5] = locus YDL028C, strain MPS1, stronger effect = lower value
# [6] = locus YDL108W, strain KIN28, stronger effect = lower value
# [7] = locus YDL132W, strain cdc53, stronger effect = lower value
# [8] = locus YDL214C, strain PRR2, stronger effect = lower value
# [9] = locus YDR052C, strain DBF4, stronger effect = lower value
# [10] = locus YDR054C, strain cdc34, stronger effect = lower value
# [11] = locus YDR477W, strain SNF1, stronger effect = lower value
# [12] = locus YER123W, strain YCK3, stronger effect = lower value
# [13] = locus YER133W, strain GLC7, stronger effect = lower value
# [14] = locus YFL029C, strain CAK1, stronger effect = lower value
# [15] = locus YFR003C, strain YPI1, stronger effect = lower value
# [16] = locus YFR028C, strain CDC14, stronger effect = lower value
# [17] = locus YGR040W, strain KSS1, stronger effect = lower value
# [18] = locus YGR052W, strain FMP48, stronger effect = lower value
# [19] = locus YGR092W, strain DBF2, stronger effect = lower value
# [20] = locus YHR030C, strain SLT2, stronger effect = lower value
# [21] = locus YHR079C, strain IRE1, stronger effect = lower value
# [22] = locus YHR082C, strain KSP1, stronger effect = lower value
# [23] = locus YHR205W, strain SCH9, stronger effect = lower value
# [24] = locus YIL147C, strain SLN1, stronger effect = lower value
# [25] = locus YJL095W, strain BCK1, stronger effect = lower value
# [26] = locus YJL128C, strain PBS2, stronger effect = lower value
# [27] = locus YJL157C, strain FAR1, stronger effect = lower value
# [28] = locus YJR066W, strain TOR1 (second series), stronger effect = lower value
# [29] = locus YJR066W, strain TOR1, stronger effect = lower value
# [30] = locus YKL048C, strain ELM1, stronger effect = lower value
# [31] = locus YKL067W, strain YNK1, stronger effect = lower value
# [32] = locus YKL101W, strain HSL1, stronger effect = lower value
# [33] = locus YKL203C, strain TOR2, stronger effect = lower value
# [34] = locus YLR113W, strain HOG1, stronger effect = lower value
# [35] = locus YLR133W, strain CKI1, stronger effect = lower value
# [36] = locus YLR403W, strain SFP1, stronger effect = lower value
# [37] = locus YML070W, strain DAK1, stronger effect = lower value
# [38] = locus YMR001C, strain CDC5, stronger effect = lower value
# [39] = locus YMR205C, strain PFK2 (second series), stronger effect = lower value
# [40] = locus YMR277W, strain FCP1, stronger effect = lower value
# [41] = locus YNL006W, strain LST8, stronger effect = lower value
# [42] = locus YNL020C, strain ARK1, stronger effect = lower value
# [43] = locus YNL183C, strain NPR1, stronger effect = lower value
# [44] = locus YNL207W, strain RIO2, stronger effect = lower value
# [45] = locus YNL222W, strain SSU72, stronger effect = lower value
# [46] = locus YNL307C, strain MCK1 (second series), stronger effect = lower value
# [47] = locus YOL078W, strain AVO1, stronger effect = lower value
# [48] = locus YOL136C, strain PFK27, stronger effect = lower value
# [49] = locus YOR061W, strain CKA2, stronger effect = lower value
# [50] = locus YOR119C, strain RIO1, stronger effect = lower value
# [51] = locus YOR231W, strain MKK1, stronger effect = lower value
# [52] = locus YOR329C, strain SCD5, stronger effect = lower value
# [53] = locus YPL031C, strain PHO85, stronger effect = lower value
# [54] = locus YPL153C, strain RAD53, stronger effect = lower value
# [55] = locus YPL204W, strain HRR25, stronger effect = lower value
# [56] = locus YPL209C, strain IPL1, stronger effect = lower value
# [57] = locus YPL256C, strain CLN2, stronger effect = lower value
# [58] = locus YPR025C, strain CCL1, stronger effect = lower value
# [59] = locus YPR106W, strain ISR1, stronger effect = lower value
# [60] = locus YPR111W, strain DBF20, stronger effect = lower value
# [61] = strain NNK1, stronger effect = lower value
# [62] = strain TSCII, stronger effect = lower value
compound,measurement,setting,value
O=C(Oc1ccc(C(F)(F)F)cc1[N+](=O)[O-])c1cccc(Cl)c1,normalized growth,[1],0.953
same,normalized growth,[2],0.936
same,normalized growth,[3],0.944
same,normalized growth,[4],0.947
same,normalized growth,[5],0.941
same,normalized growth,[6],0.936
same,normalized growth,[7],0.911
same,normalized growth,[8],0.746
same,normalized growth,[9],0.944
same,normalized growth,[10],0.613 (active)
same,normalized growth,[11],0.626 (active)
same,normalized growth,[12],0.423 (active)
same,normalized growth,[13],0.584 (active)
same,normalized growth,[14],0.923
same,normalized growth,[15],0.944
same,normalized growth,[16],0.938
same,normalized growth,[17],0.617 (active)
same,normalized growth,[18],0.124 (active)
same,normalized growth,[19],0.133 (active)
same,normalized growth,[20],0.132 (active)
same,normalized growth,[21],0.22 (active)
same,normalized growth,[22],0.162 (active)
same,normalized growth,[23],0.00246 (active)
same,normalized growth,[24],0.947
same,normalized growth,[25],0.141 (active)
same,normalized growth,[26],0.132 (active)
same,normalized growth,[27],0.638 (active)
same,normalized growth,[28],0.248 (active)
same,normalized growth,[29],0.134 (active)
same,normalized growth,[30],0.623 (active)
same,normalized growth,[31],0.645 (active)
same,normalized growth,[32],0.662 (active)
same,normalized growth,[33],0.712
same,normalized growth,[34],0.21 (active)
same,normalized growth,[35],0.556 (active)
same,normalized growth,[36],0.0472 (active)
same,normalized growth,[37],0.521 (active)
same,normalized growth,[38],0.943
same,normalized growth,[39],0.584 (active)
same,normalized growth,[40],0.948
same,normalized growth,[41],0.945
same,normalized growth,[42],0.513 (active)
same,normalized growth,[43],0.132 (active)
same,normalized growth,[44],0.571 (active)
same,normalized growth,[45],0.93
same,normalized growth,[46],0.295 (active)
same,normalized growth,[47],0.939
same,normalized growth,[48],0.426 (active)
same,normalized growth,[49],0.369 (active)
same,normalized growth,[50],0.448 (active)
same,normalized growth,[51],0.348 (active)
same,normalized growth,[52],0.946
same,normalized growth,[53],0.507 (active)
same,normalized growth,[54],0.581 (active)
same,normalized growth,[55],0.449 (active)
same,normalized growth,[56],0.941
same,normalized growth,[57],0.266 (active)
same,normalized growth,[58],0.937
same,normalized growth,[59],0.584 (active)
same,normalized growth,[60],0.363 (active)
same,normalized growth,[61],0.554 (active)
same,normalized growth,[62],0.94
Cc1ccc(OCC2SCCN2C(=O)c2ccc(C(F)(F)F)cc2)c([N+](=O)[O-])c1 (stereo not drawn),normalized growth,"locus YAR019C, strain CDC15, stronger effect = lower value",1.01
same,normalized growth,[1],1.01
same,normalized growth,[2],1.01
same,normalized growth,"locus YBR136W, strain MEC1, stronger effect = lower value",1.02
same,normalized growth,[3],1.01
same,normalized growth,[4],1.03
same,normalized growth,[5],1.02
same,normalized growth,"locus YDL101C, strain DUN1, stronger effect = lower value",1
same,normalized growth,[6],1.02
same,normalized growth,[7],1
same,normalized growth,[8],0.998
same,normalized growth,[9],1.02
same,normalized growth,[10],0.986
same,normalized growth,"locus YDR226W, strain ADK1, stronger effect = lower value",1.01
same,normalized growth,[11],0.981
same,normalized growth,[12],0.955
same,normalized growth,[13],0.985
same,normalized growth,"locus YFL009W, strain cdc4, stronger effect = lower value",1.02
same,normalized growth,[14],1.01
same,normalized growth,[15],1.01
same,normalized growth,"locus YFR019W, strain FAB1, stronger effect = lower value",0.97
same,normalized growth,[16],1.01
same,normalized growth,[17],1
same,normalized growth,[18],1.12
same,normalized growth,[19],1.02
same,normalized growth,[20],0.984
same,normalized growth,[21],1.01
same,normalized growth,[22],1.09
same,normalized growth,[23],0.998
same,normalized growth,[24],1.02
same,normalized growth,[25],1.01
same,normalized growth,[26],0.979
same,normalized growth,[27],0.994
same,normalized growth,"locus YJR016C, strain ILV3, stronger effect = lower value",1.01
same,normalized growth,[28],0.927
same,normalized growth,[29],1.06
same,normalized growth,[30],1
same,normalized growth,[31],1
same,normalized growth,[32],0.996
same,normalized growth,"locus YKL193C, strain SDS22, stronger effect = lower value",1.02
same,normalized growth,[33],1.04
same,normalized growth,[34],0.97
same,normalized growth,[35],1
same,normalized growth,[36],0.997
same,normalized growth,[37],0.982
same,normalized growth,[38],1.01
same,normalized growth,[39],1
same,normalized growth,[40],1.02
same,normalized growth,[41],1.02
same,normalized growth,[42],1
same,normalized growth,"locus YNL161W, strain CBK1, stronger effect = lower value",1.01
same,normalized growth,[43],1.06
same,normalized growth,[44],1.02
same,normalized growth,[45],1.01
same,normalized growth,[46],0.993
same,normalized growth,[47],1.01
same,normalized growth,[48],0.965
same,normalized growth,[49],0.978
same,normalized growth,[50],1.05
same,normalized growth,[51],0.955
same,normalized growth,[52],1.02
same,normalized growth,[53],0.992
same,normalized growth,[54],0.987
same,normalized growth,[55],0.99
same,normalized growth,[56],1.01
same,normalized growth,[57],0.962
same,normalized growth,[58],1.01
same,normalized growth,[59],1.01
same,normalized growth,[60],1
same,normalized growth,[61],1.03
same,normalized growth,[62],1
